# Test results published in ChEMBL document CHEMBL1961873, “Compounds: GSK PKIS; Assays: Nanosyn kinase panel” (2012).
# Experiments:
# [1] = biological target: Sphingosine kinase 1 (Homo sapiens) (UniProt Q9NYA1); conditions: at 1 µM;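 further: mean SPHK1 inhibition value reported from the GSK PKIS kinase panel screen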
# [2] = biological target: T1, Sphingosine kinase 2 (Homo sapiens) (UniProt Q9NRA0); conditions: at 0.1 µM
# T1 sequence (whole entry): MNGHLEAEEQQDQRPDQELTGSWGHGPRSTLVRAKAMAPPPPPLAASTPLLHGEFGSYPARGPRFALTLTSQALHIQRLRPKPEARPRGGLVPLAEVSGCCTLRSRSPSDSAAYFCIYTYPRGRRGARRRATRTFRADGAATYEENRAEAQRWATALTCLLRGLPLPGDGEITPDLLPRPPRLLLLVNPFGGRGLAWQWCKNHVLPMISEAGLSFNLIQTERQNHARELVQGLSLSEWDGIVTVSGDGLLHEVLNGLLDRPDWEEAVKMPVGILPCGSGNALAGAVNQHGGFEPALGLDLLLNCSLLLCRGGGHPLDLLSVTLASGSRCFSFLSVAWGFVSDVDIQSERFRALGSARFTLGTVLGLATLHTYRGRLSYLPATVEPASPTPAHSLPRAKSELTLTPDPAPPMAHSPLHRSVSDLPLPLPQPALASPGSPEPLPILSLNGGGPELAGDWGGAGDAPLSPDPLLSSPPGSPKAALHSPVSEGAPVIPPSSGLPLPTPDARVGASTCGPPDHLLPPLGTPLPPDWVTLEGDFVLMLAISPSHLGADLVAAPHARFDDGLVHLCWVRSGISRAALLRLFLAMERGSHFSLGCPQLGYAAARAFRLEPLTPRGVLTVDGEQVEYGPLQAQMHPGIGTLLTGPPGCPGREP
# [3] = biological target: T1, Sphingosine kinase 2 (Homo sapiens); conditions: at 1 µM
# [4] = biological target: Casein kinase II subunit alpha (Homo sapiens) (UniProt P68400); conditions: at 0.1 µM
# Casein kinase II subunit alpha (Homo sapiens), sequence (P68400 whole entry, looked up): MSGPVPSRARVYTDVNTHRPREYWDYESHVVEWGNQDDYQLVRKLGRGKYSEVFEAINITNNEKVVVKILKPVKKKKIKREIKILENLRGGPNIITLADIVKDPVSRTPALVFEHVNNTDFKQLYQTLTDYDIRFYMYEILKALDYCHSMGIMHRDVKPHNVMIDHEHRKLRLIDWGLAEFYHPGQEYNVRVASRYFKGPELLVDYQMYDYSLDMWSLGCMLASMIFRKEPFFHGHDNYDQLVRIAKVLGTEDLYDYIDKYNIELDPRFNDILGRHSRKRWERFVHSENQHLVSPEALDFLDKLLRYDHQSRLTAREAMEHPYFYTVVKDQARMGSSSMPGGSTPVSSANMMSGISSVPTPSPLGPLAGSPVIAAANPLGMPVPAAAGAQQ
# [5] = biological target: Casein kinase II subunit alpha (Homo sapiens) (UniProt P68400); conditions: at 1 µM
# [6] = biological target: T2, Inhibitor of nuclear factor kappa-B kinase subunit alpha (Homo sapiens) (UniProt O15111); conditions: at 0.1 µM
# T2 sequence (whole entry): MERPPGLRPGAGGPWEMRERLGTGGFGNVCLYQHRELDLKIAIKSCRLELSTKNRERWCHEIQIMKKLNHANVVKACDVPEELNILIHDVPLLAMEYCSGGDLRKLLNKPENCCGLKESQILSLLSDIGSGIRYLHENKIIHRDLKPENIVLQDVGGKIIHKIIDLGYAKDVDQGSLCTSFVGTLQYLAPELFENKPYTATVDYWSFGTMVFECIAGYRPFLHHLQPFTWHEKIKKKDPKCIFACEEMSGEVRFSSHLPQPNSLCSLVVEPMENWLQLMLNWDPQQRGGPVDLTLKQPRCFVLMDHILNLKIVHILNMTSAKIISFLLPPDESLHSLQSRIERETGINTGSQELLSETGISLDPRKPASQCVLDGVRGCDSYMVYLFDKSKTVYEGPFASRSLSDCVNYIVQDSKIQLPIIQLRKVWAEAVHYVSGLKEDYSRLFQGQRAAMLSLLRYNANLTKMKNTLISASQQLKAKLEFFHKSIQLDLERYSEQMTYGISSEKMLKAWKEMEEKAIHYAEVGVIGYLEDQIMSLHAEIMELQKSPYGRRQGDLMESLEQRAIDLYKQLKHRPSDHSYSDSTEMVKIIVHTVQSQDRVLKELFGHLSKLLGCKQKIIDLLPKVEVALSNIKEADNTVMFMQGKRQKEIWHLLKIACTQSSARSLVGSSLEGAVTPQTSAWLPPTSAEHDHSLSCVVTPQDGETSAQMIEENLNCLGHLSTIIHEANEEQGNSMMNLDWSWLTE
# [7] = biological target: T2, Inhibitor of nuclear factor kappa-B kinase subunit alpha (Homo sapiens); conditions: at 1 µM
# [8] = biological target: T3, Inhibitor of nuclear factor kappa-B kinase subunit beta (Homo sapiens) (UniProt O14920); conditions: at 0.1 µM
# T3 sequence (whole entry): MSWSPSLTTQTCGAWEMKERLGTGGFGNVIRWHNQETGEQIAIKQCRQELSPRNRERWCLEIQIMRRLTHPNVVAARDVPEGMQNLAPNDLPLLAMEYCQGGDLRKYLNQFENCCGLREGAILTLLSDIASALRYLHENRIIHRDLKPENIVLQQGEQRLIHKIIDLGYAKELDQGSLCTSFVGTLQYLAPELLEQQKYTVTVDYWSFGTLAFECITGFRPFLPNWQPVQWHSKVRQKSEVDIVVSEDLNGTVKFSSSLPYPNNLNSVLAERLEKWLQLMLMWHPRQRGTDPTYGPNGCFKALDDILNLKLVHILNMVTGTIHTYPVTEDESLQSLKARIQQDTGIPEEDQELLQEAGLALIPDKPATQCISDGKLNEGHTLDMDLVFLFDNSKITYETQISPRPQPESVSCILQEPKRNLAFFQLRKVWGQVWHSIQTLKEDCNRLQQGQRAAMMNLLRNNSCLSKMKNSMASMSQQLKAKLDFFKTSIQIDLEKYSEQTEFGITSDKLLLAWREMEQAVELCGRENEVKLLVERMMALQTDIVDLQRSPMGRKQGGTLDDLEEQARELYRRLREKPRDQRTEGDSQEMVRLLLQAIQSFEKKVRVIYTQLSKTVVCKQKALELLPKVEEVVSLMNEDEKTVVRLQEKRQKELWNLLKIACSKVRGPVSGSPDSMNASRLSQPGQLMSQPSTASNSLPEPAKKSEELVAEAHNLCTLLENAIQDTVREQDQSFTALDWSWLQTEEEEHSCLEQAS
# [9] = biological target: T3, Inhibitor of nuclear factor kappa-B kinase subunit beta (Homo sapiens); conditions: at 1 µM
# [10] = biological target: T4, Inhibitor of nuclear factor kappa-B kinase subunit epsilon (Homo sapiens) (UniProt Q14164); conditions: at 0.1 µM
# T4 sequence (whole entry): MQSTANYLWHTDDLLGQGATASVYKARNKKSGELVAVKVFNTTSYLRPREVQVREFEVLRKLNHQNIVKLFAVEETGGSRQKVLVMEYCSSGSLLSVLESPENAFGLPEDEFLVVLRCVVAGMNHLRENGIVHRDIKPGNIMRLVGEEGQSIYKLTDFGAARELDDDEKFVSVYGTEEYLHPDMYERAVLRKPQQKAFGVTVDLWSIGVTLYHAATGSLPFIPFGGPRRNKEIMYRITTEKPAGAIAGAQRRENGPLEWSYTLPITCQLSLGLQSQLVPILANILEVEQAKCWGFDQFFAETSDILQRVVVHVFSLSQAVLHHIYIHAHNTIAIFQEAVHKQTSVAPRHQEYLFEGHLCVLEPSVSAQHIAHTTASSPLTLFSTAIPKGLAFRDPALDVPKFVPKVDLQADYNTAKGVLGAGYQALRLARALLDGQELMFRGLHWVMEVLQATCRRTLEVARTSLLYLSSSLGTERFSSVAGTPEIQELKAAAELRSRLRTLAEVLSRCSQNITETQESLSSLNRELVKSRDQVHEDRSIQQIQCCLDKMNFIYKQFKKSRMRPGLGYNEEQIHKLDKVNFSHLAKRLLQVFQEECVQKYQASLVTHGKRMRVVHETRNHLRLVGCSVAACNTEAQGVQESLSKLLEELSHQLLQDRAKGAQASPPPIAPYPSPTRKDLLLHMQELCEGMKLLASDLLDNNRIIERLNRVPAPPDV
# [11] = biological target: T4, Inhibitor of nuclear factor kappa-B kinase subunit epsilon (Homo sapiens); conditions: at 1 µM
# [12] = biological target: T5, Serine/threonine-protein kinase Nek1 (Homo sapiens) (UniProt Q96PY6); conditions: at 0.1 µM
# T5 sequence (whole entry): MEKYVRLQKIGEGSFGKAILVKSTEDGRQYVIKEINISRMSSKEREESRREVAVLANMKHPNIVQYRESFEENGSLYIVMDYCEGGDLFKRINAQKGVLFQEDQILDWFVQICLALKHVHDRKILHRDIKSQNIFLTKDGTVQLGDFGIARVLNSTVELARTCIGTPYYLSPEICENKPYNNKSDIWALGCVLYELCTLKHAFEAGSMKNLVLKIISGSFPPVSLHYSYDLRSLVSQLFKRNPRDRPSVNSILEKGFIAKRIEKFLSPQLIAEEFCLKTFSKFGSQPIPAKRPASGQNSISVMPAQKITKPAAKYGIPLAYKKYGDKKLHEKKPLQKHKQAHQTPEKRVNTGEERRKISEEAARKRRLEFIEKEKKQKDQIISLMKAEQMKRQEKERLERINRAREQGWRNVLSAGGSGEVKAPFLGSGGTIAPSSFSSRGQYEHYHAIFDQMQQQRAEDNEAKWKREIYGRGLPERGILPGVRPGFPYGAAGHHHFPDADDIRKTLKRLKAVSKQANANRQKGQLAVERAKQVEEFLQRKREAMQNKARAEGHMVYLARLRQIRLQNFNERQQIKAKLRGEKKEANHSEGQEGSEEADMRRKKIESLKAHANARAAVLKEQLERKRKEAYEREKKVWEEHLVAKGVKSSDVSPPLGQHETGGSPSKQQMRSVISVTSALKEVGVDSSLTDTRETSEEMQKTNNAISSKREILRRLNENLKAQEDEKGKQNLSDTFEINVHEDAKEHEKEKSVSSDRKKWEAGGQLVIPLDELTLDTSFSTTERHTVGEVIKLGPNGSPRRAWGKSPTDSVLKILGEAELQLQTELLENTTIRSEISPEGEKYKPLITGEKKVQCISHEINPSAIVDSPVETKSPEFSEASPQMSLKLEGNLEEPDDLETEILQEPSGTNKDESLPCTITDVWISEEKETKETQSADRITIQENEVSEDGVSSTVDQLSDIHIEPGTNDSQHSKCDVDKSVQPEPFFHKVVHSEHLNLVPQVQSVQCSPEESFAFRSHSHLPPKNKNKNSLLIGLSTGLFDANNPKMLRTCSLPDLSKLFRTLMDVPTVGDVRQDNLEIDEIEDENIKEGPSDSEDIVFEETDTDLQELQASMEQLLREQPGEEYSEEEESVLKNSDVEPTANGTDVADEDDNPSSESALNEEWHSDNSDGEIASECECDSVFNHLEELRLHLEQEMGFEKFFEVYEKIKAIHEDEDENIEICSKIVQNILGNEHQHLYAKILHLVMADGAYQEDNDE
# [13] = biological target: T5, Serine/threonine-protein kinase Nek1 (Homo sapiens); conditions: at 1 µM
# [14] = biological target: T6, Serine/threonine-protein kinase Nek2 (Homo sapiens) (UniProt P51955); conditions: at 0.1 µM
# T6 sequence (whole entry): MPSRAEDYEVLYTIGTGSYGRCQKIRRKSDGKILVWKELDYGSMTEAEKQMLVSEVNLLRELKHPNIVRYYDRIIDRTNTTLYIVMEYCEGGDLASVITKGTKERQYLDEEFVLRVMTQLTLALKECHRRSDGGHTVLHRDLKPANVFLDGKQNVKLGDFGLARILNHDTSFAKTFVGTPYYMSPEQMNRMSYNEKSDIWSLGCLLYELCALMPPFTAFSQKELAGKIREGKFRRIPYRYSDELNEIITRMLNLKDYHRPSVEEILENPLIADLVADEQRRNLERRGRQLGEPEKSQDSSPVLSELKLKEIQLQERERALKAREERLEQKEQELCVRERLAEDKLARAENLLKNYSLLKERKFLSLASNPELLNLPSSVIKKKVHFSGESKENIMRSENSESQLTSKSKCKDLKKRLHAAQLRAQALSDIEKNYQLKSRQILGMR
# [15] = biological target: T6, Serine/threonine-protein kinase Nek2 (Homo sapiens); conditions: at 1 µM
# [16] = biological target: Serine/threonine-protein kinase Nek6 (Homo sapiens) (UniProt Q9HC98); conditions: at 0.1 µM
# Serine/threonine-protein kinase Nek6 (Homo sapiens), sequence (Q9HC98 whole entry): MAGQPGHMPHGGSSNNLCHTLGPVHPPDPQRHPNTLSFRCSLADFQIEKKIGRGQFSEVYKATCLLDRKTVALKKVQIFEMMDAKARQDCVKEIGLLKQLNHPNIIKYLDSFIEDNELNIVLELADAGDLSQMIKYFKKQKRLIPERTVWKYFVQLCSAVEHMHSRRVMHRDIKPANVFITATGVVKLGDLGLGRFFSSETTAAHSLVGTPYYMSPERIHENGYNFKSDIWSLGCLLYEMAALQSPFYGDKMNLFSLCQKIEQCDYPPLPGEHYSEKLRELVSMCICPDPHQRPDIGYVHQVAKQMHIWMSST
# [17] = biological target: Serine/threonine-protein kinase Nek6 (Homo sapiens) (UniProt Q9HC98); conditions: at 1 µM
# [18] = biological target: Serine/threonine-protein kinase Nek7 (Homo sapiens) (UniProt Q8TDX7); conditions: at 0.1 µM
# Serine/threonine-protein kinase Nek7 (Homo sapiens), sequence (Q8TDX7 whole entry, looked up): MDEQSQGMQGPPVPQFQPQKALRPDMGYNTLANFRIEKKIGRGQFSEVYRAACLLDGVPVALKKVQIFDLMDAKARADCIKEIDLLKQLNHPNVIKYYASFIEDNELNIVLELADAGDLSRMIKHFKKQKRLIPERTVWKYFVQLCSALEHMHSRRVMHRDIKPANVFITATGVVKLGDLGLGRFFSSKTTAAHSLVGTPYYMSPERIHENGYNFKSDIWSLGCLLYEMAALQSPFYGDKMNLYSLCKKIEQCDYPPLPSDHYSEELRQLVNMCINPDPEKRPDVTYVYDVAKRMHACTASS
# [19] = biological target: Serine/threonine-protein kinase Nek7 (Homo sapiens) (UniProt Q8TDX7); conditions: at 1 µM
# [20] = biological target: T7, Serine/threonine-protein kinase Nek9 (Homo sapiens) (UniProt Q8TD19); conditions: at 0.1 µM;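 further: reported value is the mean percent inhibition of NEK9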
# T7 sequence (whole entry): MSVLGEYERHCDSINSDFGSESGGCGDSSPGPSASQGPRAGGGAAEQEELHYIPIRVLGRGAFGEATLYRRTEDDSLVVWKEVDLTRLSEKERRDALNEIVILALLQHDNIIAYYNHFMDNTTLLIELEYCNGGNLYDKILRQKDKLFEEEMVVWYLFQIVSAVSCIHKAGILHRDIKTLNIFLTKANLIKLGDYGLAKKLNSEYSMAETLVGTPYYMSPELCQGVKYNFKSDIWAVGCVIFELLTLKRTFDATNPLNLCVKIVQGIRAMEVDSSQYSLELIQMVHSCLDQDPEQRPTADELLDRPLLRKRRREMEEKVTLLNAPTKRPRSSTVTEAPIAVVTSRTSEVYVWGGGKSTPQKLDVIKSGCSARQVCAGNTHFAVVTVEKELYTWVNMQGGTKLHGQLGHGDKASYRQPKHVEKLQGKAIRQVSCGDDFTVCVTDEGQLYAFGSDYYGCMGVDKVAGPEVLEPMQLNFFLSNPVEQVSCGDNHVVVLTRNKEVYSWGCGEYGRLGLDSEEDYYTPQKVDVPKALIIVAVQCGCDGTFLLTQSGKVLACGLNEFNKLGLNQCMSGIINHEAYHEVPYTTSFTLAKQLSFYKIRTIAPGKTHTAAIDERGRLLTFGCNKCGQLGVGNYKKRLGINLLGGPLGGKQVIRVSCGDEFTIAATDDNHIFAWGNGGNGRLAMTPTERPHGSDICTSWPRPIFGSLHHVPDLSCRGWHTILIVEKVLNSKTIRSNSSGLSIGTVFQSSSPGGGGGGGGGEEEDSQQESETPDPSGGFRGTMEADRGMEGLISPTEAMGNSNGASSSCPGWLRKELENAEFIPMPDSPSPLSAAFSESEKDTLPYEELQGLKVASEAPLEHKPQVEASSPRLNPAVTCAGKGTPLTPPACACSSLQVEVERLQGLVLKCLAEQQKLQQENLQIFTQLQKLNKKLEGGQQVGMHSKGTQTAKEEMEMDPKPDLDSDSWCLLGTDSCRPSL
# Sphingosine kinase 1 (Homo sapiens), sequence (Q9NYA1 whole entry): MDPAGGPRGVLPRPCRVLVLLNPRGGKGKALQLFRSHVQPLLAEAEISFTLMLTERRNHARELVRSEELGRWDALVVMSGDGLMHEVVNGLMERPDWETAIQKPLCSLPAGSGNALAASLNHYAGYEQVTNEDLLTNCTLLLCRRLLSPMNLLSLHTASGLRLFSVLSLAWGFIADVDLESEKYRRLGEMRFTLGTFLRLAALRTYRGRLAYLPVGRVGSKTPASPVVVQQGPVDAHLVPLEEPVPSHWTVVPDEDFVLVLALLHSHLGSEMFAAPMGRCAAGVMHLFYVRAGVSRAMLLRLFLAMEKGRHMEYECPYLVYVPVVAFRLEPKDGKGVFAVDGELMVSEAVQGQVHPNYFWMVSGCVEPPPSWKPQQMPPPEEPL
SMILES,inhibition [1] [%],inhibition [2] [%],inhibition [3] [%],inhibition [4] [%],inhibition [5] [%],inhibition [6] [%],inhibition [7] [%],inhibition [8] [%],inhibition [9] [%],inhibition [10] [%],inhibition [11] [%],inhibition [12] [%],inhibition [13] [%],inhibition [14] [%],inhibition [15] [%],inhibition [16] [%],inhibition [17] [%],inhibition [18] [%],inhibition [19] [%],inhibition [20] [%]
N#Cc1c(NC(=O)c2ccccc2F)sc2c1CCCC2,1.37,0.4,-1.81,2.62,1.09,2.43,5.52,-1.19,-1.36,-2.08,-0.39,1.15,2.83,1.03,3.25,-4.29,-1.45,-2.18,0.08,-2.9
CCS(=O)(=O)c1ccc(OC)c(Nc2nccc(N(C)c3ccc4c(C)n[nH]c4c3)n2)c1,-1.1,-0.07,-0.93,13.8,7.45,12,6.37,8.64,7.82,7.85,6.37,2.52,2.74,5.67,3.85,2.07,0.72,2.57,5.28,3.29
